# The supplement of paper PMC6555819
# What was measured:
# Test in all cases: PBM binding z-score (relative to random genomic background probes); higher = stronger binding; sequences stand for … in GC…GCGATTGACAGCGTAGAATGAAGG
# [1] = system: LXRa:RXRa (NR concentration 270 nM, RXRa partner concentration 90 nM)
# Method in brief: (§1)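 Ligand-free nuclear receptor dimers were applied to custom Agilent 4×180K protein-binding microarrays whose double-stranded probes carried direct-repeat seeds, single-nucleotide variants, half-site ablations and random human genomic background sequences in 34-nt variable regions. Incubation lasted 1 h. Binding z-scores were computed against the random background probes from regression-normalized fluorescence.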
# [2] = system: LXRa homodimer (NR concentration 270 nM)
# Method in brief: as §1
# [3] = system: LXRb homodimer (NR concentration 270 nM)
# Method in brief: as §1
# [4] = system: PPARg:RXRa (NR concentration 180 nM, RXRa partner concentration 90 nM)
# Method in brief: as §1
# [5] = system: PPARg:RXRa 270nM:90nM, anti-RXR (NR concentration 270 nM, RXRa partner concentration 90 nM)
# Method in brief: as §1
# [6] = system: PPARg:RXRa 30nM:10nM, anti-RXR (NR concentration 30 nM, RXRa partner concentration 10 nM)
# Method in brief: as §1
# [7] = system: PPARg:RXRa 90nM:30nM, anti-RXR (NR concentration 90 nM, RXRa partner concentration 30 nM)
# Method in brief: as §1
# [8] = system: PPARg:RXRa DBDmut IVT, anti-RXR (DBD mutation: RXRa K156A/R161A, NR concentration 270 nM, RXRa partner concentration 90 nM)
# Method in brief: as §1
Sequence,PBM binding z-score [1],PBM binding z-score [2],PBM binding z-score [3],PBM binding z-score [4],PBM binding z-score [5],PBM binding z-score [6],PBM binding z-score [7],PBM binding z-score [8]
TCTAGTTGGTCACGGAGGGCACACACGACGGGTA,0.609,-0.107,0.00573,1.25,2.05,2.8,2.39,2.05
TATAAAGGGTCAAAGGCCAGAGTACGAATGTCGA,6.68,2.98,3.14,8.34,7.5,6.09,7.52,2.57
TCTCGGAGGTCACGAAAGGTCAGAGCTCGACATC,–,6.78,2.06,8.27,7.76,5.31,7.09,4.43
TGTCAAAGGTCAAAGGTAACGTAAGTATCCACAC,–,4.19,4.32,–,9.9,8.47,10.5,4.01
CAAACCAGGTCAAAGGTCAAAGTCGAGCCAACCA,–,5.78,3.31,13.2,10.7,11.3,12,6.71
ATCGAAAGGTCAAGGTGAGTATAGAGAAAGGGAA,–,2.78,3.58,8.08,7.77,5.24,7.07,3.34
CGTCAAAGGTCATAGGAGGTCAGTGAAGACAGAT,–,6.84,3.02,8.97,8.33,5.97,7.99,4.36
TCTAGTAGGTCAAAGGTCACACACTCGAAATGCG,–,5.52,2.6,–,11.6,13,14.2,8.19
GCTTACAGGTCAAAGGTTATAGCATGAATAGAAT,–,2.63,1.4,11.5,9.51,8.9,10.5,5.27
ATCGAAAGGTCATGAGGTGAGTATACAGAAAGGC,–,4.02,2.52,9.07,7.95,5.41,7.18,4.25
CGTCAAAGGTCAAGGTCAGTGAAAGAGACTCGAA,–,3.09,3.05,–,8.78,6.2,8.38,4.74
CCTCGGAGGTCAACAGGAGGTCAGAGCTGCCAGA,–,4.43,1.49,6.66,6.55,2.94,5.21,3.21
CAAACAAGGTCACAGAGGTCAAAGTCCGTGCGTA,–,8.49,3.24,9.2,8.4,5.17,7.73,6.04
CGTCAAAGGTCAATGCTAGGTCAGTGAAAGCATT,–,4.73,3.46,8.14,8.21,5.21,7.67,4.79
ACTCGGAGGTCAAAGGTCAGAGCTACGCCAGTGA,–,5.1,2.98,–,9.47,9.38,10.2,4.46
CAAACGAGGTCACAGAGGTCAAAGTCCGTGCGTA,–,8.64,3.01,9.94,8.76,6.47,8.53,6.82
CAAACGAGGTCACCGGAAGGTCAAAGTCCGCATG,–,6.35,2.17,9.26,8.2,5.78,7.55,6.23
CTCGAAAGGTCATGCTCAGGTGAGTATACCAAAC,–,3.89,2.44,7.63,8.05,4.38,6.89,4.16
CAAACGAGGTCAAAGGTCAAAGTCGAGCCAACCA,–,7.06,4.76,13.9,11.2,13.8,13.8,7.13
CAAACGAGGTCAAGGTCAAAGTCGGTTTGTGCCA,–,4.79,2.41,9.01,7.98,5.75,7.37,6.4
CGTCAAAGGTCAACTAAGGTAACGTAAAGCACGC,–,3.42,4.64,9.18,8.77,6.39,8.42,5.01

Sequence,PBM binding z-score [1],PBM binding z-score [2],PBM binding z-score [3],PBM binding z-score [4],PBM binding z-score [5],PBM binding z-score [6],PBM binding z-score [7],PBM binding z-score [8]
TGTCAAAGTTCAAAGGTCACGTAAGTATCCACAC,–,7.63,3.24,–,9.52,7.66,10.2,1.46
CCTTAGGGGTCACGAGGTTATAGCACGACGAGCG,–,1.59,0.631,–,9.08,6.93,8.31,5.82
TATACAGGGTCAAAGGTCAGAGTACGAATGTCGA,–,4.72,3.86,–,9.79,9.88,10.9,3.73
ATCGAAAGGTCAAAGGTGAGTATACCCACCCGAA,–,4.82,4.53,–,8.89,6.69,8.79,4.23
TATACGGGGTCAAAGGCCAGAGTACGAATGTCGA,–,4.73,5.42,–,9.09,7.56,9.05,4.38
CCTTAGGGGTCAAGGTTATAGCACGGGTGGTACG,–,1.33,1.15,8.58,7.98,5.01,7.42,3.07
AATACGGGGTCATCGTAGGCCAGAGTACGCACAG,–,4.62,2.94,9.53,8.49,6.12,7.88,4.48
CGTCTAAGGTCATAGGAGGTCAGTGAAGACAGAT,–,5.68,1.55,6.42,6.7,3.31,5.55,3.95
CAAACGAGGTCAAGAGGTCAAAGTCCGCTTCCCG,–,7.48,2.92,9.67,7.84,5.59,7.61,6.04
CAAACGAGGTCACGAAAGGTCAAAGTCGAATGAC,–,9.67,3.56,10.1,8.71,6.72,8.74,6.75
CGTCAAAGTTCAAGGTCACGTAACAGAAAGCAGC,–,5.71,2.05,6.83,6.7,3.83,5.84,2.03
CCTTAGGGGTCACTCCAGGTTATAGCATCGGAGT,–,3.9,1.26,7.77,7.74,4.31,6.51,3.7
GCTTAGGGGTCAAAGGTTATAGCATGAATAGAAT,–,1.95,2.82,11.8,9.66,9.13,10.2,5.79
CGTCAAAGGTCAAGGTAACGTAACAGAAAGCAGC,–,2.47,2.82,9.12,8.51,6.2,8.31,4.8
GCTTACGGGTCAAAGGTCATAGCATGAATAGAAT,–,4.02,1.77,–,10.4,12.9,12.5,5.72
AGTCAAAGGTCATCTAGGTAACGTAAGATATGCT,–,4.61,5.04,–,8.23,6.82,8.3,4.12
CGTCCAAGGTCAAAGGTCATTGAAGAGATGACGG,–,6.32,3.11,–,10,9.22,11.6,4.6
TTACCAAGGTCAAAGGTCGTTGATGCACGCCTTG,–,4.68,1.83,–,8.91,8.91,10.4,4.35
CAAACAAGGTCACGAAAGGTCAAAGTCGAATGAC,–,8.69,3.83,9.38,8.37,5.8,7.95,5.71
ACTTAGGGGTCAACGAGGTTATAGCACGCGTATA,–,2.91,2.35,9.33,8.62,6.08,8.5,5.4
CAAACAAGGTCACCGGAAGGTCAAAGTCCGCATG,–,6.36,2.43,8.84,7.81,4.78,7.17,5.54
